# Measured values from PubChem BioAssay (Tox21).
# Records with an inconclusive call do not appear. A call without a number means that no potency is given here. Activity calls are given as the source filed them. Unless noted, the call rests on the fitted dose curve; in most records, active means well fitted curve in the direction sought with a large enough effect in the repeat runs; inconclusive means weak or mixed curves; inactive means no such curve, though single readings can be large; an effect the other way counts as inactive or inconclusive.
# Tests used:
# [1] = qHTS assay to identify small molecule agonists of the RXR signaling pathway - cell viability counter screen (AID 1159529); further: series mostly up to about 77 µM; nearly all actives have a fitted effect of over 50% in size
# In short: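 Compounds dissolved in DMSO were pinned onto HEK 293T cells carrying a beta-lactamase reporter under RXR-alpha control and incubated 16 hr. Cytotoxicity was then quantified by CellTiter-Glo luminescence.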
# [2] = qHTS assay to identify small molecule antagonists of the retinoid acid receptor (RAR) signaling pathway - cell viability counter screen (AID 1159551); further: nearly all actives have a fitted effect of over 35% in size
# In short: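 In this counter screen, the RARE-luciferase line C3RL4 was exposed for 6 h at 37 C and 5% CO2 to compounds with retinol at 1 uM final. Cellular ATP, read by luminescence, served as the viability measure.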
# [3] = qHTS assay to identify small molecule antagonists of the retinoic acid receptor (RAR) signaling pathway (AID 1159552; further: nearly all actives have a fitted effect of over 50% in size)
# In short: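 Test chemicals and DMSO controls were pin-transferred onto C3RL4 cells a day after seeding; retinol (1 uM final) followed at once. Luminescent reporter output was quantified after 6 hr of co-incubation and 30 min with detection reagent.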
# [4] = qHTS assay to identify small molecule antagonists of the estrogen related receptor (ERR) signaling pathway from Tox21 library - cell viability counter screen (AID 1224834); further: nearly all actives have a fitted effect of over 30% in size; further: potency means the concentration at half of the fitted maximal effect
# In short: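 Counter screen run in ERR cells (2,000 cells/well): cells pre-incubated 6 h, then treated with compounds for 17.5 h at 37 C. Fluorescence was read 30 min after CellTiter-Fluor addition.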
# [5] = target: Luciferin 4-monooxygenase (Photinus pyralis) (UniProt P08659); assay: qHTS assay to identify small molecule inhibitors of firefly luciferase (AID 1224835); further: series mostly up to about 120 µM; nearly all actives have a fitted effect of over 25% in size
# Luciferin 4-monooxygenase (Photinus pyralis), sequence (P08659 whole entry, looked up): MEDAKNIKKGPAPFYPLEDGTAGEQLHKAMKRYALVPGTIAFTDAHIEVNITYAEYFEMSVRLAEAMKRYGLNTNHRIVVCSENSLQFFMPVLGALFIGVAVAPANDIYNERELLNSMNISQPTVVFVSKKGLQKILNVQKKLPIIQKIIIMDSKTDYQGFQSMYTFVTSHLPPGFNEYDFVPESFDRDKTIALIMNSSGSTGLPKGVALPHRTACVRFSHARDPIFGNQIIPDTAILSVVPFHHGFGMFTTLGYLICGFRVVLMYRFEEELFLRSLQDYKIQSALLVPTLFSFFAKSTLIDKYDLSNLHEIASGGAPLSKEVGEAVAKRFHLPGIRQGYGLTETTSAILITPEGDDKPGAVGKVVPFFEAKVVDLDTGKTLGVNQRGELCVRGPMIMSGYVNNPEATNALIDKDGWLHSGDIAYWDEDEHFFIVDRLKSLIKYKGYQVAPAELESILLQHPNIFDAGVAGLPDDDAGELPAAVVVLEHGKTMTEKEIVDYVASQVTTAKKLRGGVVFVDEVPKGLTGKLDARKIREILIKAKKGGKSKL
# In short: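 Inhibition of purified Photinus luciferase is measured by luminescence. Substrate levels (D-luciferin, ATP) sit at their KM values. Each compound is tested in a concentration series.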
# [6] = qHTS assay to identify small molecule agonists of the constitutive androstane receptor (CAR) signaling pathway - cell viability counter screen (AID 1224836); further: series mostly up to about 92 µM; nearly all actives have a fitted effect of over 45% in size
# In short: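 23 h treatment, 37 C, 5% CO2. Cell line: HepG2 stably expressing hCAR with a CYP2B6-2.2kb construct. Co-treatment: PK11195, 0.75 uM final. Read-out: CellTiter-Fluor fluorescence intensity.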
# [7] = qHTS assay to identify small molecule antagonists of the constitutive androstane receptor (CAR) signaling pathway - cell viability counter screen (AID 1224837); further: series mostly up to about 92 µM; nearly all actives have a fitted effect of over 45% in size
# In short: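 CITCO at 50 nM final was added alongside compounds (15 concentrations) to double-stable hCAR/CYP2B6-2.2kb HepG2 cells. Following 23 hr at 37 C, cell viability was quantified by CellTiter-Fluor fluorescence intensity.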
# [8] = qHTS assay to identify small molecule antagonists of the estrogen related receptor signaling pathway with the pleiotropic PPARgamma coactivator (PGC) from Tox21 10K library - cell viability counter screen (AID 1224840; active means well fitted cell-killing curve with a large enough effect in the repeat runs, not every such curve was filed as active; further: nearly all actives have a fitted effect of over 40% in size)
# In short: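 Readout: fluorescence intensity from CellTiter-Fluor after 30 min at 37 C/5% CO2. Preceded by 17.5 h treatment of PGC/ERR cells with DMSO-dissolved compounds, added 6 h post-seeding.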
# [9] = qHTS assay to identify small molecule agonists of the estrogen related receptor signaling pathway with the pleiotropic PPARgamma coactivator (PGC) from Tox21 10K library (AID 1224842); further: nearly all actives have a fitted effect of over 15% in size
# In short: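 Luminescence from One-Glo (30 min, room temperature) measured after PGC/ERR cells had 18 h at 37 C with pinned compound (23 nL in DMSO). Cells had been seeded at 2,000 per well and pre-incubated 6 h.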
# [10] = target: Nuclear receptor subfamily 1 group I member 3 (Homo sapiens) (UniProt Q14994); assay: qHTS assay to identify small molecule antagonists of the constitutive androstane receptor (CAR) signaling pathway (AID 1224838); further: nearly all actives have a fitted effect of over 40% in size
# Nuclear receptor subfamily 1 group I member 3 (Homo sapiens), sequence (Q14994 whole entry, looked up): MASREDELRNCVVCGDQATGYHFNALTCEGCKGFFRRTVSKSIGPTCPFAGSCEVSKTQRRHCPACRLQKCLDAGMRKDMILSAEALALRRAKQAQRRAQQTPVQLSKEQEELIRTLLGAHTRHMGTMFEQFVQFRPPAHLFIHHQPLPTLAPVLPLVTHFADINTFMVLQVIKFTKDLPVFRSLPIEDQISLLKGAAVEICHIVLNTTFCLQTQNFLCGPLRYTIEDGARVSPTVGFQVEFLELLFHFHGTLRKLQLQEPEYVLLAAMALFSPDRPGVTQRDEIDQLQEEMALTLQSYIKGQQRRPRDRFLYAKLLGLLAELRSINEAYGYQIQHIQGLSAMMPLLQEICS
# In short: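 Inhibition of CITCO-driven (50 nM final) CYP2B6 reporter expression is measured in HepG2 cells stably carrying hCAR. Fifteen compound concentrations are applied for 24 h at 37 C, followed by luciferase luminescence.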
# [11] = target: Nuclear receptor subfamily 1 group I member 3 (Homo sapiens) (UniProt Q14994); assay: qHTS assay to identify small molecule agonists of the constitutive androstane receptor (CAR) signaling pathway (AID 1224839); further: series mostly up to about 92 µM; nearly all actives have a fitted effect of over 15% in size
# In short: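 Compounds tested at 15 concentrations on HepG2 cells stably harbouring hCAR and CYP2B6-2.2kb reporter constructs, co-treated with PK11195 (0.75 uM final), 24 h at 37 C; luminescent reporter signal quantified.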
# [12] = target: Thyrotropin receptor (Homo sapiens) (UniProt P16473); assay: qHTS assay to identify small molecule agonists of the thyroid stimulating hormone receptor (TSHR) signaling pathway (AID 1224843; calls by dose curve; further: nearly all actives have a fitted effect of over 45% in size)
# Thyrotropin receptor (Homo sapiens), sequence (P16473 whole entry, looked up): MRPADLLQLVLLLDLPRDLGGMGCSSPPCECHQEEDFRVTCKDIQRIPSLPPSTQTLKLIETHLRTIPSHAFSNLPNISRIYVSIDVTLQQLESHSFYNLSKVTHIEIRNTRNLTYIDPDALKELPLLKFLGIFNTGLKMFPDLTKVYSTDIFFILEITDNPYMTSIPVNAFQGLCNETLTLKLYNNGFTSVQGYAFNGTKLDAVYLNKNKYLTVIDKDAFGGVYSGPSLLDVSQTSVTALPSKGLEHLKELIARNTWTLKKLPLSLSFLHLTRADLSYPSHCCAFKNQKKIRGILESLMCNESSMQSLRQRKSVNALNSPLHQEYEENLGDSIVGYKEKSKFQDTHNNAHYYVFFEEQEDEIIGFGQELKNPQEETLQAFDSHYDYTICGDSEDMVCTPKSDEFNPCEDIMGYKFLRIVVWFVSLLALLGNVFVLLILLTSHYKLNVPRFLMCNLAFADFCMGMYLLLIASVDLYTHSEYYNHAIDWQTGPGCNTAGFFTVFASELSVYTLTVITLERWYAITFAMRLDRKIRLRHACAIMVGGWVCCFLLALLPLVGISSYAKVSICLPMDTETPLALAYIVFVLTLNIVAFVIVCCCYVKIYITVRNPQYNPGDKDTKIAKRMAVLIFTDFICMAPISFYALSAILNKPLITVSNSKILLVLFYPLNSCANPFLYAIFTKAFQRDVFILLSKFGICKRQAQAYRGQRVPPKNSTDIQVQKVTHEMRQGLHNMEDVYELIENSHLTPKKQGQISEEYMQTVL
# In short: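 A cell-based cAMP HTRF format was run in TSHR-transfected HEK293 cells, 800 per well. Treatment: 30 min, room temperature. Detection: 1 h with labelled cAMP and anti-cAMP cryptate. Concentration-response over 15 points, three replicates.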
# [13] = qHTS assay to identify small molecule antagonists of the estrogen related receptor signaling pathway with the pleiotropic PPARgamma coactivator (PGC) from Tox21 10K library (AID 1224841; call rule not given here; further: series mostly up to about 92 µM; actives are mostly falling curves and most rising ones were filed inactive; nearly all actives have a fitted effect of over 50% in size)
# In short: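 One-Glo luminescence, measured after half an hour at room temperature, quantified reporter output of PGC/ERR cells. These had been plated at 2,000 per well, incubated 6 h, dosed with compounds in DMSO, then kept 18 h at 37 C.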
SMILES,Potency [1],Potency [2],Potency [3],Potency [4],Potency [5],Potency [6],Potency [7],Potency [8],Potency [9],Potency [10],Potency [11],Potency [12],Potency [13]
CCCCC(CC)COC(=O)c1ccc(C(=O)OCC(CC)CCCC)cc1 (centres undefined),inactive,inactive,inactive,inactive,inactive,inactive,inactive,inactive,inactive,,,,
CS(=O)(=O)c1ccc(Cl)cc1,inactive,inactive,inactive,inactive,inactive,,inactive,inactive,inactive,inactive,inactive,inactive,
CC/C=C(\C(=O)N[C@@H]1C(=O)N2C(C(=O)OCOC(=O)C(C)(C)C)=C(COC(N)=O)CS[C@H]12)c1csc(N)n1,inactive,inactive,inactive,inactive,inactive,inactive,inactive,inactive,,inactive,inactive,inactive,
CCCCC(=O)O,inactive,inactive,inactive,inactive,inactive,inactive,inactive,inactive,,inactive,inactive,inactive,
C=C1C[C@]23C[C@@]1(O)CC[C@H]2[C@@]12C=C[C@H](O)[C@@](C)(C(=O)O1)[C@H]2[C@@H]3C(=O)O,inactive,inactive,inactive,inactive,inactive,,,inactive,inactive,,,inactive,
Cc1ccc([N+](=O)[O-])cc1N,inactive,inactive,inactive,inactive,inactive,,inactive,inactive,,inactive,inactive,inactive,
CCCCCCC(=O)O,inactive,inactive,inactive,inactive,inactive,inactive,inactive,inactive,inactive,inactive,inactive,inactive,
O=C(c1ccccc1)c1ccc(O)c(O)c1O,inactive,inactive,inactive,49 µM (active),,inactive,inactive,inactive,inactive,,,inactive,
COc1c2ccoc2cc2oc(=O)ccc12,inactive,inactive,inactive,inactive,inactive,inactive,inactive,inactive,,inactive,,inactive,
OCC(CO)(CO)CO,inactive,inactive,inactive,inactive,inactive,inactive,inactive,inactive,,inactive,inactive,inactive,
COc1c(Cl)ccc(Cl)c1C(=O)O,inactive,inactive,inactive,inactive,inactive,,inactive,inactive,,inactive,inactive,inactive,
CC(C)=CCC/C(C)=C/C=O,inactive,inactive,inactive,inactive,inactive,inactive,inactive,inactive,,inactive,inactive,inactive,
COC(=O)/C=C\C(=O)OC,inactive,inactive,inactive,inactive,inactive,,inactive,inactive,inactive,inactive,inactive,inactive,inactive
C=CC(C)(C)C,inactive,inactive,inactive,inactive,inactive,,inactive,inactive,inactive,inactive,inactive,inactive,
CCOC(=O)CC(=O)OCC,inactive,inactive,inactive,inactive,inactive,,inactive,inactive,,,,inactive,
CC(=O)OCCC(C)C,inactive,inactive,inactive,inactive,inactive,,inactive,inactive,inactive,inactive,inactive,,
NCCNCCNCCN,inactive,inactive,inactive,inactive,,,inactive,inactive,,inactive,inactive,inactive,
O=C1CCCCCCCCCCC1,inactive,inactive,inactive,inactive,inactive,,inactive,inactive,,inactive,inactive,inactive,
CC(=O)OC/C=C(\C)CCC=C(C)C,inactive,inactive,inactive,inactive,inactive,inactive,inactive,inactive,,inactive,inactive,inactive,
